Compounds without any hit were thinned out: in the full panel of roughly 79,000, 15% have a hit. Unmarked numbers belong to inactive results. Active and inactive are the calls of the source. Cut-off read from the data, not from the text of the source: active = growth inhibition above about 70%; inactive = the rest.
Assays:
[1] = NCI Yeast Anticancer Drug Screen. Data for the rad50 strain (AID 155);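 note: 0% = growth of vehicle-only cultures of the same strain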; settings: S. cerevisiae rad50 strain growth inhibition; at 50.0 µM; stronger effect = higher value
Summary of the method: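 Vehicle-treated cultures provide the reference for the growth inhibition reported for compound-exposed, repair-deficient yeast.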

[2] = NCI Yeast Anticancer Drug Screen. Data for the mec2-1 strain (AID 157); settings: S. cerevisiae mec2-1 strain, at 50.0 µM, stronger effect = higher value
Summary of the method: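 Test agents were screened against the mec2-1 yeast strain, with defined DNA repair or cell cycle alteration. Growth was scored as inhibition against vehicle-only controls.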

[3] = NCI Yeast Anticancer Drug Screen. Data for the sgs1 mgt1 strain (AID 161);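 note: 0% = growth of cultures given vehicle only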; settings: S. cerevisiae sgs1 mgt1 strain, at 50.0 µM, stronger effect = higher value
Summary of the method: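 Genetically altered yeast, compound exposure, growth inhibition relative to vehicle.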

[4] = NCI Yeast Anticancer Drug Screen. Data for the cln2 rad14 strain (AID 165);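 note: 0% = growth equal to vehicle treated cultures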; settings: S. cerevisiae cln2 rad14 strain, at 50.0 µM, stronger effect = higher value
Summary of the method: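 Growth of compound-exposed yeast (cln2 rad14 genotype) measured and expressed as inhibition relative to vehicle.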

[5] = NCI Yeast Anticancer Drug Screen. Data for the bub3 strain (AID 167); settings: S. cerevisiae bub3 mutant strain, at 50.0 µM, stronger effect = higher value
Summary of the method: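 Mutant yeast screening strain plus compound; vehicle-treated cultures serve as the 0% inhibition reference.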

[6] = NCI Yeast Anticancer Drug Screen. Data for the mlh1 rad18 strain (AID 175); settings: S. cerevisiae mlh1 rad18 strain growth inhibition; at 50.0 µM; stronger effect = higher value
Summary of the method: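 In this whole-cell yeast screen, a strain with altered DNA damage repair is challenged with compound, and its growth is measured against matched vehicle-treated controls.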

SMILES | growth inhibition [1] | growth inhibition [2] | growth inhibition [3] | growth inhibition [4] | growth inhibition [5] | growth inhibition [6]
COc1ccc(C(=O)c2ccc(C)c3c(C)cccc23)cc1 | 4.5% | -9.55% | 4.9% | -16.6% | -7.9% | 4.85%
CCSc1n[nH]c(=O)nc1NN | -0.35% | -3.85% | -28.4% | -60% | -19.2% | -2.75%
CC(=O)C1=CCC(C(C)C)C1 (stereo not given) | 4.2% | -0.9% | -1.2% | -1.3% | 17.1% | 2%
CCCCNC(=O)C(CCCC)C(CCC)(CCC)CCCC (stereo not given) | -21.4% | -13% | -16.5% | -35.8% | 55.3% | 3.55%
C/C=C/C=c1/[nH]c(=O)/c(=C\C)[nH]c1=O | -6.85% | -5.15% | -10.6% | -21.5% | 0.95% | -14.2%
CCOC(=O)C1CCCCC1NC1CCCCC1C(=O)OCC (stereo not given) | 4.65% | -2.35% | -22.9% | -14.2% | -16.2% | 8.9%
N#CC1=C(c2ccccc2)NN(Cc2ccccc2)C(c2ccc(Cl)cc2)CC1=O (stereo not given) | 31.9% | 7.25% | 8.25% | -44.1% | 2.6% | 30.6%
[N-]=[N+]=NCN1C(=O)C2C3C=CC(C2C1=O)C1C2C(=O)N(CN=[N+]=[N-])C(=O)C2C31 (stereo not given) | -3.2% | -4.1% | -39.4% | 4.4% | -25.8% | -42.1%
N=C(N)SCC(=O)c1ccc([N+](=O)[O-])cc1 | -6.65% | 4.95% | 1.35% | -0.4% | 3.85% | 5.8%
CC1(C)OC(C2SCCS2)C2OC(=O)C(O[Si](C)(C)C(C)(C)C)C2O1 (stereo not given) | 18.2% | 16.2% | 2.75% | 0.9% | -2.6% | -1.5%
CCCn1c(=S)[nH]c2c(=O)n(C)c(=O)n(C)c21 | -3.55% | -8.9% | -0.45% | -17.8% | -4.85% | 5.65%
O=C(CCC(=O)OCC1CCCO1)OCC1CCCO1 (stereo not given) | 1.15% | 2.45% | 4.7% | 4.9% | 5.75% | -2.8%
Cn1c(=O)c2c(ncn2CCNC(c2ccccc2)c2ccc(Br)cc2)n(C)c1=O (stereo not given) | 4.55% | 1.55% | 11.3% | -35.3% | 24.1% | 13.6%
Cc1c[nH]c2nc(C)n(-c3ccc(F)cc3)c(=N)c12 | 4.1% | 2.4% | -9.05% | -14.6% | 5.3% | 5.3%
CSC1NC(c2ccc(Cl)cc2)=C(C#N)C(=O)N1C1OCC(OC(C)=O)C(OC(C)=O)C1OC(C)=O (stereo not given) | -10% | -23.6% | -24.2% | -3.85% | -8.6% | -8.8%
O=C1CC(c2ccccc2)OC(c2ccccc2Cl)C1 (stereo not given) | -1.25% | -8.35% | -39.5% | -20.7% | -5.85% | 9.1%
COC(=O)c1c2c(cc3c1CC1(Cc4cc5c(cc4C1)CCCC5)C3)CCCC2 | -6.3% | -16.4% | -21.9% | 12.3% | -5.8% | 7.35%
COC1OC(=O)c2cccc3cccc1c23 (stereo not given) | -9.3% | -14.8% | -8.2% | -7.5% | -2.4% | -18.7%
CC(O)CCCCC(O)CCC[C@H](O)[C@H]1CCC([C@H]2CCC([C@@H](O)CCCCCCCCCCCCC3=C[C@H](C)OC3=O)O2)O1 (stereo not given in full) | 40.9% | 29.1% | 71.2% (active) | 85.5% (active) | -16.7% | 81.7% (active)
CCCCSc1nc2c(=O)[nH][nH]c(=O)c2n1Cc1ccccc1 | 11.9% | 3.45% | 23.2% | 14.7% | -0.8% | 1.5%

SMILES | growth inhibition [1] | growth inhibition [2] | growth inhibition [3] | growth inhibition [4] | growth inhibition [5] | growth inhibition [6]
Cc1cc2c(cc1Cl)SC(N/N=C(\N)c1ccc(Cl)cc1)=NS2(=O)=O | -34.2% | -0.8% | -12.3% | -16.2% | -14.4% | -8.1%
CCN(CCC#N)C(=S)Nc1ccc(C)c(C)c1 | -9% | -8.55% | 0% | 1% | -8.6% | 0.1%
Cc1cn(C2CC(O)C(CO)O2)c(=O)nc1NC1CCCCCCCCCCC1 (stereo not given) | 1.25% | 5.7% | 10.1% | 12.9% | -5.5% | -6.4%
Cc1cc(Cl)cc(CN(Cc2ccccc2)Cc2cc(Cl)cc(C)c2O)c1O | 1.3% | -3.55% | 18.2% | 25.7% | 2% | -6.8%
CC(=O)NCCc1[nH]cnc1N=Nc1ccc(Br)cc1 | 0.95% | 39.4% | 14.7% | -6.15% | 52.1% | 27.3%
CCOC(=O)NC(CC)c1ccc2oc3ccccc3c2c1 (stereo not given) | -10.5% | 1.9% | 20.4% | -4.15% | 32% | -15.3%
O=C(O)CC(Nc1ncccn1)C(=O)O (stereo not given) | 3.05% | 6% | 10.7% | 24.1% | -6.1% | 5.4%
COC1(OC)C[C@H](C)[C@@]23O[C@]24c2cc(O)c5c(c2N[C@H]3C#C/C=C\C#C[C@]14O)C(=O)c1ccccc1C5=O | 87.7% (active) | 87.2% (active) | 88.8% (active) | 88% (active) | 89.3% (active) | 90.8% (active)
NC(Cc1c(F)c(F)c(F)c(F)c1F)C(=O)O (stereo not given) | -2.6% | 2.95% | 11.2% | -11.3% | -12.1% | -7.4%
CNc1ccc(C(=O)O)cc1 | -7.8% | -14% | -2.25% | 5.1% | -0.5% | -9.9%
O=C(c1ccc(Cl)c(Cl)c1)N1CCCCC1 | -1.25% | -7% | 13.8% | -48.5% | -12.5% | -6.25%
O=C(OCC(Br)C(Br)c1ccccc1)c1ccccc1 (stereo not given) | -13.3% | -12.6% | -2% | -1.4% | 73.6% (active) | -27.6%
O=C(O)CCC(NC(=O)/C(=C/c1ccccc1)NC(=O)c1ccccc1)C(=O)O (stereo not given) | 4.8% | 6.55% | 31% | 8.75% | 18.2% | -10.4%
CC(C)(CCC(=O)O)CCC(=O)O | 16.3% | 17.6% | 15.8% | -6.05% | -4% | 36%
Cc1cccc2c1sc1c(C)cc(C(=O)CCC(=O)O)cc12 | 9% | 11.2% | 5.3% | 3.4% | 20.4% | 25.4%
CCOC(=O)c1ccc(NCc2nc3ccccc3nc2C)cc1 | -17.8% | -4% | -18% | -29.1% | 1.95% | -19.2%
Cn1c(CC(O)c2nc3ccccc3n2C)nc2ccccc21 (stereo not given) | -18.7% | -18.6% | -10.2% | -8.75% | -23.8% | -33.5%
CCOC(=O)c1cnc2ccccc2c1 | 3.65% | 6.8% | 5.95% | -44.9% | -1.15% | 3.3%
N#Cc1ccc(OCCCOc2ccccc2)cc1 | 4.2% | 47.5% | 20.8% | -2.7% | 37.4% | 4.5%
Cc1cc(C)c(NC(=O)NC2CCCCC2)c(C)c1 | 4.7% | 7.05% | 23.6% | -3.55% | 34% | 31.1%

Source: PubChem BioAssay (NCI)
